We go through 40 sequences from the OligoGym collection.
Further: reference of the scale not given here.

The target of one test is ZSCAN21. As to the kind of experiment: pooled miR-30 sensor sort-seq; sequence = guide strand. The following applies: shRNA.
Consider TTTCTCTTCTTTCTCCTCGACT, for which the sensor-assay potency score (higher = more potent) was -0.944.
Same read-out and setting: as for TTCGTTACACTGATAAGGCTTC, the figure is 0.478.
Same read-out and setting: as for TTAACTAGACTGGATACACGTC, the figure is -0.514; as for TACTCAATCTGCAATCTCGGAC, -0.338.
On the same count and under the same terms, as for TAGGAACTGATTCTCTACCTTT, the figure is 0.143.

The target of the next test is ZSCAN2. Described as above. The settings on record: shRNA.
Take TACAGCACTGTCCTGAAGGGTC: the sensor-assay potency score (higher = more potent) was -0.556.
On the same count and under the same terms, as for TATCTCAAAATCACTGTCCTGA, the figure is 0.962; as for TTGTAACTAAAGCTTTCGCCGC, -0.979.
In the case of TAAAATTTGAACCATCACTAAA, the sensor-assay potency score (higher = more potent) is -1.38.
Still for that read-out and setting: under TAAAGCTTTTTCCACATTCATC stands -1.45.
The same measure, in the same setting: under TTGTAGTATTTCTCTCCTGTGT stands -0.38; under TTTCCGAGAATATCTTACGTGA, -0.583.
On to TTAGATTGGAGTTGTAACTAAA, for which the sensor-assay potency score (higher = more potent) was -0.577.
Same read-out and setting: under TAGTATACAAAAGCTACCCGAC stands -0.627; under TTGAGGAGGTTGGAGCTCCAGC, -0.932.
Still for that read-out and setting: under TTCATTCTCAAACATGTCTTGA stands -0.592.
Regarding TTCACTGTCCTGAAGGGTCTGG, the sensor-assay potency score (higher = more potent) turned out to be 0.109.

The target in another test is ZSWIM5. The description is as above. The settings on record: shRNA.
As to TTGTCTGTCATGTTTGTTCCTT, the sensor-assay potency score (higher = more potent) is -0.0787.
Same read-out and setting: as for TAGCAATCTTGAATGCATCTTG, the figure is 0.435.
On the same count and under the same terms, under TTAAAGAGTAGTCTTTCACTTT stands -0.123; under TAGAATATGTCCTTGTTCCCAC, -0.0166; under TAGTGAATACTGTTCGTCTTGG, -0.686.
The same measure, in the same setting: as for TAGCTCATCGTCCAGCTGCAGC, the figure is -1.21.
Take TTGAGTTGAGTTGCTTTCCAGA: the sensor-assay potency score (higher = more potent) is -0.443.
The same measure, in the same setting: under TTTGTCAGTGGACATGAGCTTT stands -0.796; under TAGTCTTTCACTTTCCCGCTGG, 0.269; under TTGAGGTTGTCGATGAACTGGG, -0.0434.
Still for that read-out and setting: under TTCTGTAGCACAGGTCACCAAC stands -1.2.
The same measure, in the same setting: as for TTGCACTAGCTCATCGTCCAGC, the figure is -0.629.

Another test has as its target ZZEF1. The description is as above. The settings on record: shRNA.
Regarding TTTCTTTTGAACTTATGCCCGT, the sensor-assay potency score (higher = more potent) was -0.351.
The same measure, in the same setting: under TAGCACTTTGCTACTGACTTGA stands 0.394; under TTTAACAGGTCACAGTAGCGAG, -1.06; under TTCTTGTTTTAGTATCTCCATG, -1.42.
On the same count and under the same terms, as for TTGAGGAGCAGGTTCTGTCTGA, the figure is -0.0904.
Still for that read-out and setting: under TTAACCTCCTTACTATTCCGGT stands -0.49.
Turning to TTAATCTGGACATAGAGCTGAC, the sensor-assay potency score (higher = more potent) was -0.316.
TTATAGGCAAACACCAACCCAC: the sensor-assay potency score (higher = more potent) is -0.586.
On the same count and under the same terms, as for TTCAGCTGCAGGTAGCACCAGG, the figure is -0.559; as for TTGAGAAATCTGTAGATCCTGG, 0.26; as for TTAGTGTTTTATACAATCCTTT, -0.602.
